From PubChem BioAssay
Calls of active or inactive are those of the source.

Columns and labels:
Albumin (Bos taurus) = Albumin (Bos taurus) (UniProt P02769); assay: compounds binding labelled BSA control protein – biochemical, small-molecule microarray, Alexa647 label, 635/667 nm fluorescence, artefact control for SMM control protein annotation, profiling panel (AID 1118); conditions: BSA-A647 binding, fluorescence 635 nm, higher = more signal;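 note: score merges 667 nm emission intensity and signal-to-noise per printed compound spot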
[1] = probe aXIP binding to arrayed compounds – biochemical, NeuroSMM set, 635/667 nm fluorescence, primary screen (AID 1119); conditions: small-molecule microarray, higher = more signal, called active from +8 up or from −8 down;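 note: probe is the protein aXip251-270 applied at 1 µg/mL to compound-printed slides; binding of probe to printed compounds measured as 667 nm fluorescence plus signal to noise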
[2] = probe aNOTCH3 binding on compound microarray – biochemical, small-molecule microarray, 635/667 nm fluorescence, primary screen (AID 1120); conditions: higher = more signal;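 note: probe is a biotin-tagged antibody raised against NOTCH3 rather than NOTCH3 protein; score merges spot fluorescence near 667 nm with spot signal to noise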
[3] = probe aNOTCH2 binding on compound microarray – biochemical, small-molecule microarray, 635/667 nm fluorescence, primary screen (AID 1121); conditions: higher = more signal;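 note: score merges feature fluorescence read at 667 nm with its signal to noise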
[4] = target: Carbonic anhydrase 2 (Homo sapiens) (UniProt P00918); assay: compounds binding carbonic anhydrase 2 – biochemical, small-molecule microarray, Alexa647-labelled CAII, profiling panel (AID 1122); conditions: CAII-A647 binding fluorescence, higher = more signal
[5] = COS7 lysate on small-molecule microarray, probe aHis, 635 nm (AID 1123); conditions: COS7 cell lysate, fluorescence, higher = more signal;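 note: z-score combines 667nm fluorescence intensity with signal-to-noise per printed compound spot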
[6] = probe aLAP1 signal on lysate-treated microarray – cell lysate, small-molecule microarray, COS7 lysate, primary screen (AID 1124); conditions: probe aLAP1, fluorescence, higher = more signal;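 note: lysate comes from COS7 cells expressing LAP1 and is applied at 0.3 µg/mL; score merges spot fluorescence near 667 nm with signal-to-noise over triplicate slides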
Sam68 (KHDRBS1) = assay: compounds binding KHDRBS1 protein – biochemical, small-molecule microarray, 635 nm fluorescence, primary screen (AID 1125); conditions: higher = more signal;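 note: score merges 667 nm channel intensity with signal to noise over triplicate slides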
[7] = tested on: Chordin-like protein 2 (CHRDL2); assay: compounds binding chordin-like 2 – biochemical, small-molecule microarray, 635 nm fluorescence, primary screen (AID 1126); conditions: fluorescence 635 nm, higher = more signal;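 note: printed compound slides probed with Chrdl2 protein at 4 µg/mL for 1 h at 4 C; score merges 667 nm emission intensity with signal to noise over three replicate slides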
[8] = target: Concanavalin-A (Canavalia ensiformis) (UniProt P02866); assay: compounds binding concanavalin A lectin – biochemical, small-molecule microarray, Alexa647 label, 635 nm, artefact control for SMM control protein annotation, primary screen (AID 1127); conditions: ConA-A647 binding fluorescence, higher = more signal;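 note: z combines 667 nm emission intensity with signal-to-noise across three replicate slides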
[9] = compounds binding Alexa647 anti-His antibody – biochemical, small-molecule microarray, 635 nm fluorescence, artefact control for SMM control protein annotation, primary screen (AID 1128); conditions: higher = more signal;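 note: score merges feature fluorescence with signal-to-noise for each printed compound spot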
[10] = tested on: Human papillomavirus type 1a E7 protein (residues 1-88); assay: HPV1a E7 small-molecule binders, primary screen, biochemical, small-molecule microarray, residues 1-88, 635 nm (AID 1129); conditions: small-molecule microarray binding, fluorescence 635 nm; higher = more signal
[11] = target: Focal adhesion kinase 1 (Homo sapiens) (UniProt Q05397); assay: PTK2 protein binding on printed compound slides – biochemical, small-molecule microarray, 635/667 nm fluorescence, BSA, DTT, primary screen (AID 1130); conditions: 635 nm fluorescence, higher = more signal;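 note: composite of spot emission at 667 nm and signal to noise over triplicate slides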
[12] = tested on: Fibrinogen (Alexa647-labelled); assay: Alexa647-fibrinogen binding to printed small molecules – biochemical, small-molecule microarray, 635/667 nm fluorescence, artefact control for SMM control-protein annotation, profiling panel (AID 1131); conditions: fibrinogen-A647 binding fluorescence, higher = more signal;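 note: z-score merges 667 nm fluorescence with per-spot signal-to-noise over triplicate slides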
[13] = target: Follistatin (Homo sapiens) (UniProt P19883); assay: FST protein binding to printed compounds – biochemical, small-molecule microarray, 635/667 nm fluorescence, primary screen (AID 1132); conditions: 635 nm fluorescence, higher = more signal
[14] = target: Fibroblast growth factor 2 (Homo sapiens) (UniProt P09038); assay: basic fibroblast growth factor binding to printed compounds – biochemical, small-molecule microarray, 635/667 nm fluorescence, primary screen (AID 1133); conditions: FGF2, fluorescence 635/667, higher = more signal
[15] = JC-1 mitochondrial potential readout, lung cancer cells – cell-based, A549, JC-1 fluorescence, basal, 24 h, 100 nL, profiling panel (AID 1138); conditions: higher = more signal;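 note: A549 lung adenocarcinoma cells under basal conditions with no added stimulus; test concentration not given here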
Lefty1 = Lefty1 protein binding to printed compounds – biochemical, small-molecule microarray, 635/667 nm fluorescence, primary screen (AID 1139); conditions: fluorescence 635/667, higher = more signal
[16] = tested on: wheat germ agglutinin (Triticum aestivum), Alexa647-labelled; assay: Alexa647-WGA lectin binding to printed small molecules – biochemical, small-molecule microarray, 635/667 nm fluorescence, artefact control for SMM control-protein annotation, profiling panel (AID 1140); conditions: WGA-A647 binding, 635 nm fluorescence, higher = more signal;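 note: score merges 667 nm feature emission with signal to noise over triplicate slides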
[17] = target: Luciferin 4-monooxygenase (Photinus pyralis) (UniProt P08659); assay: inhibition of purified Photinus pyralis luciferase – biochemical, luminescence, purified enzyme, 2006 set, primary screen (AID 1141); conditions: purified firefly luciferase, SteadyGlo luminescence, 30 min; higher = more signal, called active from +8 up or from −8 down;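 note: cell-free assay with purified firefly luciferase at 100 ng per well in PBS; test concentration not given here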
Luciferin 4-monooxygenase (Photinus pyralis), sequence (P08659 whole entry, looked up): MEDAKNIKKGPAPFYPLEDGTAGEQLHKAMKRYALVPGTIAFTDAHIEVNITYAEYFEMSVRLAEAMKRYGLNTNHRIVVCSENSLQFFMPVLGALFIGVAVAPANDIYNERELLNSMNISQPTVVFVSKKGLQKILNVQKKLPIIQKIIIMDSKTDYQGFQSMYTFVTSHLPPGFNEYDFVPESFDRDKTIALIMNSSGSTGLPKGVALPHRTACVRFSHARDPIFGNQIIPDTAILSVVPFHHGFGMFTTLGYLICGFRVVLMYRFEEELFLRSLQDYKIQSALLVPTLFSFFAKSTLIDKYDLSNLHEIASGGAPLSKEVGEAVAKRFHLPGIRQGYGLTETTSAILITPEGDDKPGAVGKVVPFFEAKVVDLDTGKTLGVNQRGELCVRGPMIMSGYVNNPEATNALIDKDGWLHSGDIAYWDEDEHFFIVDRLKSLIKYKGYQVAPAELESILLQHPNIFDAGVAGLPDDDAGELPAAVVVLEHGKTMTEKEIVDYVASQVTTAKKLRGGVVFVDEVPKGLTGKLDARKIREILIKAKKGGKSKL

Albumin (Bos taurus), sequence (P02769 whole entry, looked up): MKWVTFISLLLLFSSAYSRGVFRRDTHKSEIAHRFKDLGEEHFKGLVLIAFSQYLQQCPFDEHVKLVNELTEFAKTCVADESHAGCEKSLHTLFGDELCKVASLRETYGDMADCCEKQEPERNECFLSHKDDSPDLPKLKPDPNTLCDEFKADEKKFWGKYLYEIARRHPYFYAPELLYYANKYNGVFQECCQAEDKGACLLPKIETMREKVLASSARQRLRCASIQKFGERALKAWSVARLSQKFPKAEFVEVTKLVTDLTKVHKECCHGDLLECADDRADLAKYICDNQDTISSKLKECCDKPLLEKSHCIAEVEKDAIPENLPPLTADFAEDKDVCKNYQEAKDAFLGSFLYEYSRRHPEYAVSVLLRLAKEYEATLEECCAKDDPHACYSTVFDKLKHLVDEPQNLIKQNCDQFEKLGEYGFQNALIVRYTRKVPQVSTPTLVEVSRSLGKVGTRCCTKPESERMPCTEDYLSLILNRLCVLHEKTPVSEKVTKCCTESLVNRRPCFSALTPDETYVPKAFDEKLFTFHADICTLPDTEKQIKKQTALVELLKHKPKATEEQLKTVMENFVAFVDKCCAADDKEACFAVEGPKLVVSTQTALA
Follistatin (Homo sapiens), sequence (P19883 whole entry, looked up): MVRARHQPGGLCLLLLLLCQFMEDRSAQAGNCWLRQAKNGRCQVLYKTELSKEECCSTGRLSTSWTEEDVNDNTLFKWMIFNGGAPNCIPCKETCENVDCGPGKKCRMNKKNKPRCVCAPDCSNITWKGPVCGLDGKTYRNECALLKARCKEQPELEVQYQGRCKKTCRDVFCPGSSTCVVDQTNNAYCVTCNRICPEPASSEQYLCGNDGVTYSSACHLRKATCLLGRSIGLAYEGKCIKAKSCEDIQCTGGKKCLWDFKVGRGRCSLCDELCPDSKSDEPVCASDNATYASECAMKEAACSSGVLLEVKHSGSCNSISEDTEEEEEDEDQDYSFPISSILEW
Fibroblast growth factor 2 (Homo sapiens), sequence (P09038 whole entry, looked up): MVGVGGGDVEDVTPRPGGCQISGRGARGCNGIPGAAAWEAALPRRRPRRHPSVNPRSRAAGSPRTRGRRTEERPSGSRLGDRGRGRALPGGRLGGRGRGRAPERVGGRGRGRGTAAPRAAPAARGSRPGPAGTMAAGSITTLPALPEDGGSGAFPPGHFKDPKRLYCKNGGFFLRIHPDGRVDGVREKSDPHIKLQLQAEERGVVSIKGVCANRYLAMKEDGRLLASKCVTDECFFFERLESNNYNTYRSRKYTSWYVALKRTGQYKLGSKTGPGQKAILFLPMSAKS
Focal adhesion kinase 1 (Homo sapiens), sequence (Q05397 whole entry, looked up): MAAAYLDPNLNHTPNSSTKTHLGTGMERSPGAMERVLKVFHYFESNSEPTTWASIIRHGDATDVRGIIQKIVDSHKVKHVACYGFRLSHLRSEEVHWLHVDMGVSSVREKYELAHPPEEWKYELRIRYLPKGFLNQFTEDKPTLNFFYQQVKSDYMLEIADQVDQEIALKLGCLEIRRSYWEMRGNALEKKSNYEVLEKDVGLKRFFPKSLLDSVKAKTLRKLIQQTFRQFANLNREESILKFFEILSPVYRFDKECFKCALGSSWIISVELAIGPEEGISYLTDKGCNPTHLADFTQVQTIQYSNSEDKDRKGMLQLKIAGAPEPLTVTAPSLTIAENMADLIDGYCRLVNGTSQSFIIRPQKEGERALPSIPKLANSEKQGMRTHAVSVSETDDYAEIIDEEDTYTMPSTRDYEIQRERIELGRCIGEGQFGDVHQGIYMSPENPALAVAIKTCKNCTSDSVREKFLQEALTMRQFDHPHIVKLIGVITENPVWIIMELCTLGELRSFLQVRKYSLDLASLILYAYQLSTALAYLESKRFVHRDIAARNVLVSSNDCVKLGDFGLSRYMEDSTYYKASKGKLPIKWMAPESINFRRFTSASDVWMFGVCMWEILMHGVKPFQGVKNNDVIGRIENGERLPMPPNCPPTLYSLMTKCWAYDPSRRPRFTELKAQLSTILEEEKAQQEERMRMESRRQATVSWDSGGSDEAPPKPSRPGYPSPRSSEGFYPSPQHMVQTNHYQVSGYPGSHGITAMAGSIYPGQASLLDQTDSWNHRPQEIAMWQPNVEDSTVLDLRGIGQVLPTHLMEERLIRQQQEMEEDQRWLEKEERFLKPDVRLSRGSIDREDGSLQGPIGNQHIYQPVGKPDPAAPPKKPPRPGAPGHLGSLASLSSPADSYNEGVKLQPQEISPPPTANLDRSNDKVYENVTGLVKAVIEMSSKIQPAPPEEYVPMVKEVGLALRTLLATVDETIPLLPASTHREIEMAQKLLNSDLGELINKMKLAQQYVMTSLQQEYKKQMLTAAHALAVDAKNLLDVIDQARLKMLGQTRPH
Concanavalin-A (Canavalia ensiformis), sequence (P02866 whole entry, looked up): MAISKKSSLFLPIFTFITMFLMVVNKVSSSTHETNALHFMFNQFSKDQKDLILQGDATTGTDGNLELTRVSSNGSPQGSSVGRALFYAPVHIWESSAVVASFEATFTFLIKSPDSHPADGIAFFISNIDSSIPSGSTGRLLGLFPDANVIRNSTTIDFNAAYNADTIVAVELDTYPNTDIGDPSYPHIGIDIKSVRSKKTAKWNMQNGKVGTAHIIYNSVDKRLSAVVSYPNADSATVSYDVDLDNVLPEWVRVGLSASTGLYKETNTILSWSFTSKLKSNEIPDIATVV

Compound: CCOC(=O)C=Cc1cccc(C)c1O
- composite z-score (Albumin (Bos taurus)): -0.268
- composite Z-score [1]: -0.352 (inactive)
- composite z-score [2]: -0.0881
- composite z-score [3]: -0.114
- composite z-score [4]: 0.422
- composite z-score [5]: -0.15
- composite z-score [6]: 0.514
- composite z-score (Sam68 (KHDRBS1)): -0.0261
- composite z-score [7]: -0.0961
- composite z-score [8]: 0.0646
- composite z-score [9]: 0.0346
- composite z-score [10]: -0.0448
- composite z-score [11]: 0.617
- composite z-score [12]: 0.252
- composite z-score [13]: 0.208
- composite z-score [14]: 0.0326
- z-score [15]: -1.56
- composite z-score (Lefty1): -0.0408
- composite z-score [16]: -0.399
- z-score [17]: -9.24 (active)

Compound: CCCCN1CC=CC23O[C@@H]4/C=C\CCCOC(=O)C4[C@H]2C(=O)N(CCO)[C@@H]3C1=O (stereo not given in full)
- composite z-score (Albumin (Bos taurus)): 0.634
- composite Z-score [1]: 0.257 (inactive)
- composite z-score [2]: -0.426
- composite z-score [3]: -0.161
- composite z-score [4]: 0.321
- composite z-score [5]: 1.1
- composite z-score [6]: -0.0065
- composite z-score (Sam68 (KHDRBS1)): 0.109
- composite z-score [7]: -1.08
- composite z-score [8]: -0.557
- composite z-score [9]: 1.3
- composite z-score [10]: 0.0166
- composite z-score [11]: 0.101
- composite z-score [12]: -1.25
- composite z-score [13]: -1.03
- composite z-score [14]: -1.33
- z-score [15]: -0.655
- composite z-score (Lefty1): -0.832
- composite z-score [16]: -0.724
- z-score [17]: 1.19 (inactive)

Compound: COc1ccccc1CN1C(=O)c2ccccc2[C@](Cc2ccccc2I)(C(=O)O)[C@@H]1c1ccc(CO)cc1
- composite z-score (Albumin (Bos taurus)): 0.76
- composite Z-score [1]: 0.114 (inactive)
- composite z-score [2]: 0.0961
- composite z-score [3]: -0.0238
- composite z-score [4]: 0.328
- composite z-score [5]: 2
- composite z-score [6]: 0.704
- composite z-score (Sam68 (KHDRBS1)): 1.27
- composite z-score [7]: 0.227
- composite z-score [8]: 1.18
- composite z-score [9]: 1.76
- composite z-score [10]: 1.21
- composite z-score [11]: 0.758
- composite z-score [12]: 0.809
- composite z-score [13]: 1.26
- composite z-score [14]: 1.33
- z-score [15]: 0.227
- composite z-score (Lefty1): 0.74
- composite z-score [16]: 0.762
- z-score [17]: -1.01 (inactive)

Compound: CCOC(=O)C[C@H]1[C@H](OC(=O)c2ccc(-c3ccccc3)cc2)[C@@H](NC(=O)CC(C)C)c2cc(OCCCO)ccc2N1C(=O)c1ccc2ccccc2n1
- composite z-score (Albumin (Bos taurus)): 0.363
- composite Z-score [1]: -0.122 (inactive)
- composite z-score [2]: 0.041
- composite z-score [3]: -0.161
- composite z-score [4]: 0.0808
- composite z-score [5]: 1.19
- composite z-score [6]: -0.259
- composite z-score (Sam68 (KHDRBS1)): 0.787
- composite z-score [7]: 0.0987
- composite z-score [8]: 1.07
- composite z-score [9]: -0.282
- composite z-score [10]: 0.516
- composite z-score [11]: 0.365
- composite z-score [12]: 0.944
- composite z-score [13]: 0.285
- composite z-score [14]: 0.0792
- z-score [15]: 0.5
- composite z-score (Lefty1): 0.455
- composite z-score [16]: 0.262
- z-score [17]: 0.854 (inactive)

Compound: CS(=O)(=O)CCOC(=O)C1=CC(CCCO)=CC(c2ccc(CN3CCCC3)cc2)N(Cc2sc3ccccc3c2Cl)C=C1C(=O)OCCS(C)(=O)=O (stereo not given)
- composite z-score (Albumin (Bos taurus)): 1
- composite Z-score [1]: 1.14 (inactive)
- composite z-score [2]: 0.439
- composite z-score [3]: 0.251
- composite z-score [4]: 0.823
- composite z-score [5]: 2.21
- composite z-score [6]: 1.12
- composite z-score (Sam68 (KHDRBS1)): 1.3
- composite z-score [7]: 1.03
- composite z-score [8]: 1.19
- composite z-score [9]: 2.17
- composite z-score [10]: 1.18
- composite z-score [11]: 0.45
- composite z-score [12]: 1
- composite z-score [13]: 0.526
- composite z-score [14]: 1.21
- z-score [15]: 2.31
- composite z-score (Lefty1): 0.722
- composite z-score [16]: 1.31
- z-score [17]: -1.57 (inactive)

Compound: CCOC(=O)C[C@H]1[C@H](OC(=O)c2ccc(C(=O)c3ccccc3)cc2)[C@@H](NC(=O)C2CCCCC2)c2cc(OCCCO)ccc2N1C(=O)c1ccc2ccccc2n1
- composite z-score (Albumin (Bos taurus)): 0.534
- composite Z-score [1]: -0.482 (inactive)
- composite z-score [2]: -0.0647
- composite z-score [3]: -0.102
- composite z-score [4]: 0.0738
- composite z-score [5]: 1.05
- composite z-score [6]: -0.0375
- composite z-score (Sam68 (KHDRBS1)): 1.31
- composite z-score [7]: 0.24
- composite z-score [8]: 0.955
- composite z-score [9]: 0.497
- composite z-score [10]: 0.835
- composite z-score [11]: 0.0096
- composite z-score [12]: 0.102
- composite z-score [13]: 0.796
- composite z-score [14]: 0.979
- z-score [15]: 0.956
- composite z-score (Lefty1): 1.41
- composite z-score [16]: 0.0469
- z-score [17]: 0.425 (inactive)
